Here are results for 40 molecules from PubChem BioAssay (EPA / NIEHS).

Calls of active or inactive are those of the source. The calls were made as follows: active = hit-call score of the fitted dose curve at least 0.9, where 1 is the maximum; inactive = score below 0.9.

Read-out in the experiment: Bcl-2 (BAD) gene, BAD (gene 572)
Briefly: LTEA_HepaRG_BAD: Life Technologies and Expression Analysis (LTEA) Assay for Bcl-2 (BAD) gene using HepaRG (AID 2283469). The settings on record: mRNA level, 48 h; actives raise or lower the signal. As to the method:
LTEA_HepaRG is a cell based, multiplexed-readout assay that uses HepaRG, a human liver cell line, with measurements taken at 48 hours after chemical dosing on a 96-well plate.LTEA_HepaRG_BAD is one of 102 assay component(s) measured in the LTEA HepaRG cell culture assay. It is a marker of Cell proliferation, survival, death.Data from the assay component LTEA_HepaRG_BAD was analyzed into 1 endpoint. This assay endpoint, LTEA_HepaRG_BAD, was analyzed with bidirectional fitting relative to DMSO as the negative control and baseline of activity. Using a type of inducible reporter, measures of mRNA induction for gain or loss-of-signal activity can be used to understand regulation of transcription factor activity. To generalize the intended target to other relatable targets, this assay endpoint is annotated to the cell cycle intended target family, where the subfamily is Cell proliferation, survival, death.
A total of 1060 chemcials from the ToxCast library were tested in eight-point concentration-response experiments. Cell culture and cytotoxicity assays were conducted at Thermo Fisher Scientific's Custom Services facility (Madison, WI). A single lot of human HepaRG cells (Thermo Fisher Scientific, Frederick, MD) was used for the cell culture experiments. 96-well format collagen type I coated plates of human HepaRG cells were prepared using established methods. Briefly, cryopreserved HepaRG cells were thawed, plated at a density of approximately 100,000 cells/well in HepaRG Thaw, Plate, and General Purpose media (HPRG770, Thermo Fisher Scientific), and incubated for 48 hours. 0.5% DMSO was selected as vehicle control to balance the requisite need of DMSO in HepaRG cultures to maintain differentiation (for example, baseline metabolism, proportions of hepatocytes vs. cholangiocytes), while enabling further hepatic receptor pathway activation (for example, PXR and CAR) in response to chemical exposure. 48 hours after plating, the culture medium was replaced with HepaRG Serum-Free Incudtion Media. Cells were exposed to each test chemical in duplicate and maintained in CO2 incubators for another 48 hours. Chemical plates were thawed to room temperature and 200x concentrations of treatment groups were prepared. 8-point conentration-reponse curves were made with the highest exposure at 100 uM, followed by half-log dilutions, all in 0.5% DMSO. Each test plate contained variouse controls, induction positive controls (1mM phenobarbital), cytotoxicity positive controls ([…] aflatoxin B1), vehicle controls (0.5% DMSO), and total lysis controls (0.5% DMSO). Cell morphology images were taken using an Essen IncuCyte FLR automated microscope, with six 96-well plates imaged in about 24 minutes. Images were captured and exported and JPEG files. Spent culture media was transfered to black-well plates for the LDH assay, and remaining media was sorted at -80 C for later use. Cells were treated with RLT buffer and frozen until shipped for gene expression analysis. Total RNA was isolated from the cell suspension in 75 uL of Buffer RLT (Qiagen, Germantown, MD 20874) by Quintiles/Expression Analysis (Durham, NC) using a custom isolation procedure. Total RNA from each plate well was transferred to a preamplification plate. Fluidigm's 96.96 Dynamic ArrayTM (Fluidigm, Amsterdam, the Netherlands) technology was used for gene expression analyses by quantitative reverse transcription polymerase chain reaction (qRT-PCR, performed by Quintiles/Expression Analysis, Durham, NC)89. Standard TaqManTM Assays (Applied Biosystems/ThermoFisher Scientific, Foster City, CA) were used to assess the expression of 93 genes selected based on their selectivity and sensitivity to important hepatic receptors known to be modulated by environmental chemicals; importance in human hepatocyte functionality; and hepatotoxicity. […]
Consider `O=[N+]([O-])/N=C1\NCCN1Cc1ccc(Cl)nc1`, for which the result was inactive.
As for `CC(C)OC(=O)Nc1cccc(Cl)c1`, the entry is “inactive”; as for `CCc1ccc(C(=O)NN(C(=O)c2cc(C)cc(C)c2)C(C)(C)C)cc1`, “inactive”.
As for `O=C(O)COc1ccc(Cl)cc1Cl`, the entry is “inactive”; as for `ClC1C(Cl)C(Cl)C(Cl)C(Cl)C1Cl` (stereo not given), “inactive”.
As for `Oc1ccc(Cl)cc1Cc1ccccc1`, the entry is “inactive”.
Consider `CCCN(CCOc1c(Cl)cc(Cl)cc1Cl)C(=O)n1ccnc1`, for which the molecule was called inactive.
The same measure for `CCOC1Oc2ccc(OS(C)(=O)=O)cc2C1(C)C` (stereo not given): “inactive”.
Regarding `CN1CSC(=S)N(C)C1`, the call was inactive.
Turning to `CCN(CC)C(=O)SCc1ccc(Cl)cc1`, the call was inactive.
As for `N#CN`, the entry is “inactive”; as for `CCC(C)Nc1c([N+](=O)[O-])cc(C(C)(C)C)cc1[N+](=O)[O-]` (stereo not given), “inactive”; as for `CNC(=O)Oc1ccccc1OC(C)C`, “inactive”.
As for `COc1nn(CSP(=S)(OC)OC)c(=O)s1`, the entry is “inactive”; as for `Oc1cc(Cl)ccc1Oc1ccc(Cl)cc1Cl`, “inactive”.
For `COP(=S)(OC)Oc1ccc([N+](=O)[O-])cc1`, the molecule was classed as inactive.
The same measure for `OCCOc1ccccc1`: “inactive”; for `COP(=S)(OC)Oc1ccc(SC)c(C)c1`: “inactive”; for `C[C@H]1[C@H](c2ccc(Cl)cc2)SC(=O)N1C(=O)NC1CCCCC1`: “inactive”.
The same measure for `Clc1ccccc1-c1nnc(-c2ccccc2Cl)nn1`: “inactive”; for `CCC(C)(NC(=O)c1cc(Cl)c(C)c(Cl)c1)C(=O)CCl` (stereo not given): “inactive”.
The same measure for `O=C(NC(=O)c1c(F)cccc1F)Nc1ccc(OC(F)(F)C(F)OC(F)(F)F)c(Cl)c1` (stereo not given): “inactive”; for `O=C(Nc1ccccc1)Nc1cnns1`: “inactive”.
Consider `CC1(c2ccc(Oc3ccccc3)cc2)OC(=O)N(Nc2ccccc2)C1=O` (stereo not given), for which the result was inactive.
The same measure for `CCC(C)(C)C(=O)OC1=C(c2ccc(Cl)cc2Cl)C(=O)OC12CCCCC2`: “inactive”.
The same measure for `CNC(=O)CSP(=S)(OC)OC`: “inactive”; for `CCOCN(C(=O)CCl)c1c(C)cccc1CC`: “inactive”.
The same measure for `CCCN(CCC)c1c([N+](=O)[O-])cc(C(F)(F)F)cc1[N+](=O)[O-]`: “inactive”; for `CC1(C)C(C=C(Cl)Cl)C1C(=O)OC(C#N)c1ccc(F)c(Oc2ccccc2)c1` (stereo not given): “inactive”.
On to `O=S(=O)(O)C(F)(F)C(F)(F)C(F)(F)C(F)(F)C(F)(F)C(F)(F)C(F)(F)C(F)(F)F`, for which the molecule was called inactive.
The same measure for `O=C1c2ccccc2C(=O)N1SC(Cl)(Cl)Cl`: “inactive”; for `CC(C)N(C(=O)COc1nnc(C(F)(F)F)s1)c1ccc(F)cc1`: “inactive”; for `O=[N+]([O-])c1c(Cl)c(Cl)c(Cl)c(Cl)c1Cl`: “inactive”.
As for `CNC(=O)Oc1cccc(N=CN(C)C)c1`, the entry is “inactive”.
Consider `C#CCN1C(=O)COc2cc(F)c(N3C(=O)C4=C(CCCC4)C3=O)cc21`, for which the outcome was inactive.
The same measure for `N#Cc1c(Cl)c(Cl)c(Cl)c(C#N)c1Cl`: “inactive”; for `CC(C)(C)C(O)C(Oc1ccc(Cl)cc1)n1cncn1` (stereo not given): “inactive”; for `O=C(O)CCCOc1ccc(Cl)cc1Cl`: “inactive”.
The same measure for `CNC(=O)/C=C(\C)OP(=O)(OC)OC`: “inactive”; for `O=C(O)C(F)(F)C(F)(F)C(F)(F)C(F)(F)C(F)(F)C(F)(F)C(F)(F)F`: “inactive”.
